Laboratory results from PubChem BioAssay (NCATS).
Records with an inconclusive call do not appear. Calls of active or inactive are those of the source. Unless noted, calls follow the shape of the dose curve; as a rule, active = well fitted curve in the direction sought with a large enough effect; inconclusive = small, poorly fitted or top-dose-only effect, or another doubt; inactive = no such curve, though single readings can be large; an effect the other way counts as inactive or inconclusive.

What was measured:
[1] = Confirmation and Secondary Assay for Modulators of Hemoglobin Beta Chain Splicing at IVS2 705 locus (AID 930);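 also: HeLa cells stably expressing the EGFP-705 splicing reporter; GFP fluorescence per well restored by corrected splicing of the IVS2-705 intron in EGFP; series mostly up to about 46 µM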
In short: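 Secondary splice-site specificity test uses HeLa expressing CMV-driven EGFP interrupted by IVS2-705; cells were treated 2 days at 37C with 500 nM antisense PNA as positive control.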

[2] = qHTS Assay for Identification of Small Molecule Agonists for Thrombopoietin (TPO) Signaling Pathway (AID 917)
In short: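 Ba/F3 (mouse) + hTPO receptor + GpIIb-promoter luciferase; IL-3 withdrawn overnight; compound + 26 pM TPO (EC50), 24 hrs, 37 C, 5% CO2; Steadylite luminescence, 10 min RT.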

[3] = molecular target: Pyruvate kinase (Leishmania mexicana) (UniProt Q27686); assay: qHTS Validation Assay for Inhibitors of Leishmania Mexicana Pyruvate Kinase (AID 945)
In short: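 Read-out: luminescence from PKLight stop/detection reagent, data normalized to DMSO. Reaction: 0.2 nM E451W LmPYK, 0.5 mM PEP, 0.1 mM ADP, pH 7.2, 1 h room temperature.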

[4] = molecular target: Pyruvate kinase PKM (Homo sapiens) (UniProt P14618); assay: qHTS Assay for Activators of Human Muscle Pyruvate Kinase (AID 954; active = well fitted curve in the direction sought with a large enough effect, not every such curve was filed as active)
In short: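 ATP production by PKM2 detected via luciferase luminescence after 1 h room-temperature reaction (0.1 nM enzyme, PEP at Km 0.5 mM, ADP 0.1 mM, pH 7.2 imidazole buffer). Inhibition scaled to no-enzyme control; activation referenced to 0.3 nM enzyme wells.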

[5] = molecular target: Muscarinic acetylcholine receptor M1 (Rattus norvegicus) (UniProt P08482); assay: qHTS Assay for Antagonists of Acetylcholine Muscarinic M1 Receptor: Measurement of IP-One Response (AID 944); also: nearly all actives have a fitted effect of over 75% in size
In short: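 Antagonism was measured as loss of carbachol-driven (EC80) IP1 accumulation in CHO cells carrying rat M1, using a homogeneous IP-One TR-FRET kit read at 620 and 665 nm.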

[6] = Cell Viability - LYMP2-001 (AID 921);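 also: series mostly up to about 92 µM; cells exposed to compound for 24 h at 37 °C; nearly all actives have a fitted effect of over 70% in size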
In short: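 CellTiter-Glo luminescence (intracellular ATP) after 24 hr compound exposure at 37 C, 2500 lymphoblastoid cells/well in complete medium. AC50 fitted with standard Hill equation; tetraoctylammonium bromide positive control.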

[7] = MultiTox-Fluor Cytotoxicity Assay - LYMP1-001 - Dead Cells (AID 946)
In short: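 Cytotoxicity as increased dead-cell protease fluorescence (bis-AAF-R110, 485/520 nm), read 60 min after MultiTox-Fluor reagent. Human lymphoblastoid line exposed 16 h; Hill-fitted AC50, with DMSO as 0% and 15 uM tetraoctylammonium bromide as 100%.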

[8] = MultiTox-Fluor Cytotoxicity Assay - LYMP1-001 - Live Cells (AID 947)
[9] = Cell Viability - LYMP1-002 - Assay at 16 hr (AID 948)
In short: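 LYMP1-002 human lymphoblastoid cells, 2500/well; 5 hr 37 C; cpd 16 hr 37 C; CellTiter-Glo 30 min RT; luminescence (ATP). Concentration-response, Hill-fit AC50. Pos ctrl tetraoctylammonium bromide.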

[10] = MultiTox-Fluor Cytotoxicity Assay - LYMP1-002 - Live Cells (AID 955);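 also: cells exposed to compound for 16 hours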
In short: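 In this qHTS viability format, lymphoblastoid cells (LYMP1-002, human) received compound for 16 hr at 37 C. Fluorogenic GF-AFC cleavage by viable cells was detected at 405/510 nm after 1 h at room temperature.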

Sequence of Pyruvate kinase (Leishmania mexicana) (Q27686 2-499 E452W): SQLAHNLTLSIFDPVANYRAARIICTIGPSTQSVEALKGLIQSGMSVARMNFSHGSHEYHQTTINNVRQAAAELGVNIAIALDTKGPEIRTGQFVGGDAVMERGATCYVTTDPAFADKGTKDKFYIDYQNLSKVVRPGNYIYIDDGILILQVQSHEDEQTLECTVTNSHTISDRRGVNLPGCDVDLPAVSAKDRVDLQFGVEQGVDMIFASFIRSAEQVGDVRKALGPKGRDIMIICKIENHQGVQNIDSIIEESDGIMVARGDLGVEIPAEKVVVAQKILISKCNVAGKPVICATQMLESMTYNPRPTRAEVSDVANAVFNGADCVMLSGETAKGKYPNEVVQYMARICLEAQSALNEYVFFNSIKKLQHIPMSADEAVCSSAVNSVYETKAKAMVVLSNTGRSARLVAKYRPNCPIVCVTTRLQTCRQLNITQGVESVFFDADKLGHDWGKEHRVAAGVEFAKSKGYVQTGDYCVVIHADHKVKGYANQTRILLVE
Sequence of Pyruvate kinase PKM (Homo sapiens) (P14618 whole entry, looked up): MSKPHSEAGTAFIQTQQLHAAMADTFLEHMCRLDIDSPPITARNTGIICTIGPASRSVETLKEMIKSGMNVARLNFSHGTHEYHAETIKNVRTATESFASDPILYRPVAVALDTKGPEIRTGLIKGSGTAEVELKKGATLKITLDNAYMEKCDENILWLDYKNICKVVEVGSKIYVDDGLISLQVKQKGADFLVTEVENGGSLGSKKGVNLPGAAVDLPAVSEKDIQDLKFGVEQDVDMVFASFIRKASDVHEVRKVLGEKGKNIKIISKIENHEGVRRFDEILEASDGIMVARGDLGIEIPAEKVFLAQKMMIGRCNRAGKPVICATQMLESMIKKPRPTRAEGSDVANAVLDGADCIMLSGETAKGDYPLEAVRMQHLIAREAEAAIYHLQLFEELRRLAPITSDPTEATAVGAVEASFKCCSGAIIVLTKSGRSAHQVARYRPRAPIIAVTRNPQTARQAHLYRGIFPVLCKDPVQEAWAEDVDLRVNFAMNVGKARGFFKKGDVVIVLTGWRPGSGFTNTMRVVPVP
Sequence of Muscarinic acetylcholine receptor M1 (Rattus norvegicus) (P08482 whole entry, looked up): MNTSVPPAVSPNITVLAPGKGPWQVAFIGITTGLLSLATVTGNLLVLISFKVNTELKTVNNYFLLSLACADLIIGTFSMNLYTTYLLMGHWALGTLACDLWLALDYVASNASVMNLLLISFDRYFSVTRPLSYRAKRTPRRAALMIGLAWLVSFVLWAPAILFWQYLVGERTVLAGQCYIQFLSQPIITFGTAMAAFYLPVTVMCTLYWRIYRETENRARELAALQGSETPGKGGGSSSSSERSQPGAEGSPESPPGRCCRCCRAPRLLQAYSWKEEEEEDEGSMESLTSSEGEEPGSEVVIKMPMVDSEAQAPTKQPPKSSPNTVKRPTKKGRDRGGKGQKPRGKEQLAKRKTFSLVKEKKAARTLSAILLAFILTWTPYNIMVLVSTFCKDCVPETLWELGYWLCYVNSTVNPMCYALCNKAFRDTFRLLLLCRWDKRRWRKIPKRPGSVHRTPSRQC

Compound: OCC(O)C(O)C(O)CO (stereo unspecified)
- outcome [1]: inactive

Compound: COc1ccc(C(C)=O)c(O)c1
- outcome [1]: inactive

Compound: CCCCCCCCCCCC(CC1OC(=O)C1CCCCCC)OC(=O)C(CC(C)C)NC=O (stereo unspecified)
- outcome [1]: inactive

Compound: C[C@@]12C(=O)OC(=O)[C@@]1(C)C1CCC2O1
- outcome [1]: inactive

Compound: CN(C)CC[C@H](c1ccc(Cl)cc1)c1ccccn1
- outcome [2]: inactive
- outcome [3]: inactive
- outcome [4]: inactive

Compound: Oc1cc2c(cc1O)C1c3ccc(O)c(O)c3OCC1(O)C2 (stereo unspecified)
- outcome [1]: inactive

Compound: CCC(C(=O)O)C1CCC(C)C(C(C)C(O)C(C)C(=O)C(CC)C2OC3(C=CC(O)[C@@]4(CC[C@](C)(C5CC[C@@](O)(CC)C(C)O5)O4)O3)C(C)CC2C)O1 (stereo partly specified)
- outcome [1]: inactive

Compound: Cc1ccc(O)c(C(CCN(C(C)C)C(C)C)c2ccccc2)c1 (stereo unspecified)
- outcome [1]: inactive

Compound: COc1ccc2c(c1OC)C(=O)OC2[C@H]1c2c(cc3c(c2OC)OCO3)CCN1C (stereo partly specified)
- outcome [2]: inactive
- outcome [5]: inactive
- outcome [3]: inactive

Compound: Cc1cc(O)c2c(c1)C(=O)c1cccc(O)c1C2=O
- outcome [6]: inactive
- outcome [1]: inactive
- outcome [7]: inactive
- outcome [8]: inactive
- outcome [9]: inactive
- outcome [10]: inactive

Compound: c1coc(CNc2ncnc3nc[nH]c23)c1
- outcome [1]: inactive

Compound: CC(Cc1ccc(O)c(O)c1)(NN)C(=O)O (stereo unspecified)
- outcome [1]: inactive
